Measurements taken from the supplement of paper PMC8728848.
Many of the other results were omitted from the sample, so the strongest signals are more common in it than they were.

Assays:
Assay in all cases: glycan array binding signal (z-score within array); higher = stronger binding
Settings in all cases: glycan notation: IUPAC condensed, linker removed
[1] = biological target: Fuc(a1-2)Gal(b1-3)GlcNAc(b1-2)Man(a1-3)[Fuc(a1-2)Gal(b1-3)GlcNAc(b1-2)Man(a1-6)]Man(b1-4)GlcNAc(b1-4)GlcNAc
In short: (§1)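 The binding signal is a Z-score computed within each array. Data were drawn from 3228 arrays in the Consortium for Functional Glycomics database, restricted to those with a known protein sequence. Scores were averaged over arrays of the same protein sequence at different concentrations or buffers, and over linkers, and negative values can be taken as non-binding.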

[2] = biological target: Fuc(a1-2)Gal(b1-3)GlcNAc(b1-2)Man(a1-3)[Fuc(a1-2)Gal(b1-3)GlcNAc(b1-2)Man(a1-6)]Man(b1-4)GlcNAc(b1-4)[Fuc(a1-6)]GlcNAc
In short: as §1

[3] = biological target: Fuc(a1-2)Gal(b1-4)Fuc(a1-3)]GlcNAc(b1-2)Man(a1-3)[Fuc(a1-2)Gal(b1-4)[Fuc(a1-3)]GlcNAc(b1-2)Man(a1-6)]Man(b1-4)GlcNAc(b1-4)GlcNAc
In short: as §1

Fuc(a1-2)Gal(b1-4)Glc = biological target: Fuc(a1-2)Gal(b1-4)Glc
In short: as §1

[4] = biological target: Fuc(a1-2)Gal(b1-4)GlcNAc(b1-2)Man(a1-3)[Fuc(a1-2)Gal(b1-4)GlcNAc(b1-2)Man(a1-6)]Man(b1-4)GlcNAc(b1-4)[Fuc(a1-6)]GlcNAc
In short: as §1

[5] = biological target: Fuc(a1-2)[Gal(a1-3)]Gal(b1-3)GlcNAc(b1-3)GalNAc
In short: as §1

[6] = biological target: Fuc(a1-2)[Gal(a1-3)]Gal(b1-4)GlcNAc(b1-2)Man(a1-3)[Fuc(a1-2)[Gal(a1-3)]Gal(b1-4)GlcNAc(b1-2)Man(a1-6)]Man(b1-4)GlcNAc(b1-4)[Fuc(a1-6)]GlcNAc
In short: as §1

[7] = biological target: Fuc(a1-2)[Gal(a1-3)]Gal(b1-4)GlcNAc(b1-3)[Fuc(a1-2)[Gal(a1-3)]Gal(b1-4)GlcNAc(b1-6)]GalNAc
In short: as §1

[8] = biological target: Fuc(a1-2)[GalNAc(a1-3)]Gal(b1-4)GlcNAc(b1-3)Gal(b1-4)GlcNAc
In short: as §1

[9] = biological target: Fuc(a1-2)[GalNAc(a1-3)]Gal(b1-4)GlcNAc(b1-3)[Fuc(a1-2)[GalNAc(a1-3)]Gal(b1-4)GlcNAc(b1-6)]GalNAc
In short: as §1

[10] = biological target: Fuc(a1-2)[GalNAc(a1-3)]Gal(b1-4)GlcNAc(b1-6)GalNAc
In short: as §1

[11] = biological target: Fuc(a1-2)[GalNAc(a1-3)]Gal(b1-4)[Fuc(a1-3)]GlcNAc
In short: as §1

[12] = biological target: Fuc(a1-3)[Gal(b1-4)]GlcNAc
In short: as §1

[13] = biological target: Fuc(a1-3)[Gal3S(b1-4)]GlcNAc6S
In short: as §1

Gal(a1-3)Gal(b1-3)GlcNAc = biological target: Gal(a1-3)Gal(b1-3)GlcNAc
In short: as §1

[14] = biological target: Gal(a1-3)Gal(b1-3)GlcNAc(b1-2)Man(a1-3)[Gal(a1-3)Gal(b1-3)GlcNAc(b1-2)Man(a1-6)]Man(b1-4)GlcNAc(b1-4)GlcNAc
In short: as §1

[15] = biological target: Gal(a1-3)Gal(b1-4)GlcNAc(b1-3)GalNAc
In short: as §1

Gal(a1-3)GalNAc = biological target: Gal(a1-3)GalNAc
In short: as §1

[16] = biological target: Gal(a1-4)Gal(b1-3)GlcNAc(b1-2)Man(a1-3)[Gal(a1-4)Gal(b1-3)GlcNAc(b1-2)Man(a1-6)]Man(b1-4)GlcNAc(b1-4)GlcNAc
In short: as §1

[17] = biological target: Gal(b1-3)GlcNAc(b1-2)Man(a1-3)[GlcNAc(b1-4)][Gal(b1-3)GlcNAc(b1-2)Man(a1-6)]Man(b1-4)GlcNAc(b1-4)GlcNAc
In short: as §1

[18] = biological target: Gal(b1-3)GlcNAc(b1-3)Gal(b1-4)GlcNAc(b1-2)Man(a1-3)[Gal(b1-3)GlcNAc(b1-3)Gal(b1-4)GlcNAc(b1-2)Man(a1-6)]Man(b1-4)GlcNAc(b1-4)GlcNAc
In short: as §1

[19] = biological target: Gal(b1-4)GlcNAc(b1-2)Man(a1-3)[GlcNAc(b1-4)][Gal(b1-4)GlcNAc(b1-2)Man(a1-6)]Man(b1-4)GlcNAc(b1-4)GlcNAc
In short: as §1

[20] = biological target: Gal(b1-4)GlcNAc(b1-2)[Gal(b1-4)GlcNAc(b1-6)]Man(a1-6)[Gal(b1-4)GlcNAc(b1-2)Man(a1-3)]Man(b1-4)GlcNAc(b1-4)GlcNAc
In short: as §1

[21] = biological target: Gal(b1-4)GlcNAc(b1-3)Gal(b1-4)GlcNAc
In short: as §1

Gal6S(b1-4)GlcNAc = biological target: Gal6S(b1-4)GlcNAc
In short: as §1

GlcNAc(b1-3)Gal = biological target: GlcNAc(b1-3)Gal
In short: as §1

GlcNAc(b1-4)GlcNAc = biological target: GlcNAc(b1-4)GlcNAc
In short: as §1

[22] = biological target: GlcNAc6S(b1-3)Gal(b1-4)GlcNAc
In short: as §1

[23] = biological target: Neu5Ac(a2-3)Gal(b1-3)GalNAc
In short: as §1

[24] = biological target: Neu5Ac(a2-3)Gal(b1-3)GalNAc(b1-3)Gal(a1-4)Gal(b1-4)Glc
In short: as §1

[25] = biological target: Neu5Ac(a2-3)Gal(b1-3)GlcNAc(b1-2)Man(a1-3)[GlcNAc(b1-4)][Neu5Ac(a2-3)Gal(b1-3)GlcNAc(b1-2)Man(a1-6)]Man(b1-4)GlcNAc(b1-4)GlcNAc
In short: as §1

[26] = biological target: Neu5Ac(a2-3)Gal(b1-3)[Fuc(a1-4)]GlcNAc
In short: as §1

Neu5Ac(a2-3)Gal(b1-4)Glc = biological target: Neu5Ac(a2-3)Gal(b1-4)Glc
In short: as §1

[27] = biological target: Neu5Ac(a2-3)Gal6S(b1-4)GlcNAc
In short: as §1

[28] = biological target: Neu5Ac(a2-3)Gal6S(b1-4)[Fuc(a1-3)]GlcNAc
In short: as §1

[29] = biological target: Neu5Ac(a2-3)[Neu5Ac(a2-6)]GalNAc
In short: as §1

[30] = biological target: Neu5Ac(a2-6)Gal(b1-4)GlcNAc(b1-2)Man(a1-3)[GlcNAc(b1-4)][Neu5Ac(a2-6)Gal(b1-4)GlcNAc(b1-2)Man(a1-6)]Man(b1-4)GlcNAc(b1-4)GlcNAc
In short: as §1

[31] = biological target: Neu5Ac(a2-6)Gal(b1-4)GlcNAc(b1-2)Man(a1-6)[Gal(b1-4)GlcNAc(b1-2)Man(a1-3)]Man(b1-4)GlcNAc(b1-4)GlcNAc
In short: as §1

[32] = biological target: Neu5Ac(b2-6)Gal(b1-4)GlcNAc
In short: as §1

B1: LgFlo1 (Saccharomyces pastorianus), B3IUA8 (protein)
chain: SGSTQACLPVGSRKNGMNVNFYKYSLQDSTTYSDPQYMAYKYSDTKKLGSVSGQTHLSIYYGPNTAFWNTASWSSDLFGFYTTPTNVTVEMTGYFLPPQTGSYTFKFATVDDSAILSVGGSIAFECCAQEQPPITSTDFTINGIKPWDAATPTDIKGSTYMYAGYYYPIKIVYSNAKALARLPVSVVLPDGTEVNDDFEGYVYSFDDDLSQSNCTIPDPSKHTTS
- glycan array binding signal (z-score) [1]: 2.1
- glycan array binding signal (z-score) [2]: 3.52
- glycan array binding signal (z-score) [3]: 4.98
- glycan array binding signal (z-score) (Fuc(a1-2)Gal(b1-4)Glc): -0.137
- glycan array binding signal (z-score) [4]: 0.313
- glycan array binding signal (z-score) [5]: 11.9
- glycan array binding signal (z-score) [6]: 11.9
- glycan array binding signal (z-score) [7]: 2.44
- glycan array binding signal (z-score) [8]: -0.328
- glycan array binding signal (z-score) [9]: 1.81
- glycan array binding signal (z-score) [10]: -0.114
- glycan array binding signal (z-score) [11]: 0.711
- glycan array binding signal (z-score) [12]: 0.072
- glycan array binding signal (z-score) [13]: 0.042
- glycan array binding signal (z-score) (Gal(a1-3)Gal(b1-3)GlcNAc): 2.47
- glycan array binding signal (z-score) [14]: 0.576
- glycan array binding signal (z-score) [15]: -0.146
- glycan array binding signal (z-score) (Gal(a1-3)GalNAc): -0.152
- glycan array binding signal (z-score) [16]: 1.89
- glycan array binding signal (z-score) [17]: 0.784
- glycan array binding signal (z-score) [18]: -0.078
- glycan array binding signal (z-score) [19]: -0.121
- glycan array binding signal (z-score) [20]: 0.549
- glycan array binding signal (z-score) [21]: -0.291
- glycan array binding signal (z-score) (Gal6S(b1-4)GlcNAc): -0.114
- glycan array binding signal (z-score) (GlcNAc(b1-3)Gal): -0.087
- glycan array binding signal (z-score) (GlcNAc(b1-4)GlcNAc): -0.042
- glycan array binding signal (z-score) [22]: -0.317
- glycan array binding signal (z-score) [23]: 5.83
- glycan array binding signal (z-score) [24]: -0.329
- glycan array binding signal (z-score) [25]: -0.135
- glycan array binding signal (z-score) [26]: -0.245
- glycan array binding signal (z-score) (Neu5Ac(a2-3)Gal(b1-4)Glc): 1.97
- glycan array binding signal (z-score) [27]: -0.229
- glycan array binding signal (z-score) [28]: -0.151
- glycan array binding signal (z-score) [29]: -0.356
- glycan array binding signal (z-score) [30]: -0.203
- glycan array binding signal (z-score) [31]: -0.38
- glycan array binding signal (z-score) [32]: -0.214
